Methyltransferases: Primary Screen for Target Class Profiling of Small Molecule Inhibitors of Methyltransferases; purified enzyme, MTase-Glo SAH luminescence; active compounds read low; calls only at 40 µM; 25,000 tested, 3.9% active; call rule not given here
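Each enzyme was assayed with SAM and its substrate. SAH formation detected by MTase-Glo luminescence; single-point 40 uM screen[…].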
Numbers without * were called inactive; i = inactive; + = active, no number; ! = a repeat was not active. Many of the other results were omitted from the sample, so hits are more common in it than they were. % is scaled to controls: 0 for no effect and ±100 for the full control effect.

SMILES	Methyltransferases
COc1ccc(CNC(=O)c2ncn3c2C(=O)N(C2CC2)C(C)(C(=O)NCc2ccc(F)cc2)C3)cc1 (centres undefined)	i
CC1CCC2(CO)C(C(=O)O)=CCCC2C1(C)CCc1ccoc1 (centres undefined)	+
CCOCCCNC(=O)c1cc2c(=O)[nH]c(-c3ccccc3)cn2n1	i
Cc1ccc(NC(=O)Cn2nc3n(C)c(=O)c4ccc(C(=O)NC5CCCC5)cc4n3c2=O)c(Cl)c1	i
COC(=O)c1ncn2c1C(=O)N(C1CC1)C(C)(C(=O)NCc1ccccc1)C2 (centres undefined)	i
C/C=C(\C)C(=O)OCC1OC(OCC2OC(OC3(CO)OC(CO)C(O)C3O)C(O)C(O)C2O)C(O)C(O)C1O (centres undefined)	i
Cc1cc(C)n2nc(C(=O)N3CCCC4(CNC(=O)O4)C3)cc2n1 (centres undefined)	i
O=C(O)C1CCc2nnc(C3CCN(C(=O)c4ccccc4)C3)n21 (centres undefined)	i
CN(C)CCOC(c1ccccc1)c1ccccc1	i
N#Cc1ccc(C(=O)NCc2nn(Cc3ccccc3)c3ccccc23)c(F)c1	i
O=C(NCCN1CCN(c2cccc3ccc(O)cc23)CC1)c1ccc(F)cc1	i
CC1(C(=O)NCc2ccc(F)cc2)Cn2cnc(C(=O)NCc3ccc(Cl)cc3)c2C(=O)N1C1CC1 (centres undefined)	i
CCCn1c(=O)c2ccc(C(=O)NC(C)C)cc2n2c(=O)n(CC(=O)N(C)c3ccccc3)nc12	i
C[C@H]1CC[C@@]2(OC1)O[C@H]1CC3C4CC=C5C[C@H](O)C[C@@H](O[C@@H]6O[C@@H](C)[C@H](O)[C@@H](O)[C@H]6O[C@@H]6O[C@@H](C)[C@H](O)[C@@H](O)[C@H]6O)[C@]5(C)C4CC[C@]3(C)[C@H]1[C@@H]2C (some centres undefined)	i
COc1cc(N2CCC(N3CCN(C)CC3)CC2)ccc1Nc1ncc(Cl)c(-c2c[nH]c3ccccc23)n1	+
CCc1ccc(S(=O)(=O)c2nnn3c2nc(NCc2ccccc2)c2ccccc23)cc1	i
C=CCc1ccc(O[C@@H]2O[C@H](CO[C@@H]3O[C@@H](C)[C@H](O)[C@@H](O)[C@H]3O)[C@@H](O)[C@H](O)[C@H]2O)cc1	i
COc1ccccc1OCCN1CC(COc2cccc3[nH]c4ccccc4c23)OCC1=O (centres undefined)	i
COc1ccccc1CNC(=O)C1c2c(n(C)c3ccccc23)SCC(=O)N1c1ccccc1OC (centres undefined)	i
CC1(C)CC[C@]2(C(=O)O)CC[C@]3(C)C(=CCC4[C@@]5(C)C(=O)C[C@H](O)[C@@](C)(CO)C5CC[C@]43C)[C@@H]2C1 (some centres undefined)	i
CC(N)(C(=O)O)c1ccc(C(=O)O)cc1 (centres undefined)	i
CN(CCCOc1ccc(Cc2ccccc2)cc1)CCC(=O)O	i
CCCn1c(=O)c2ccccc2n2c(=O)n(CC(=O)c3ccccc3)nc12	i
C=C1CCC2(OC1)OC1CC3C4CC=C5CC(O)CC(O[C@@H]6OC[C@H](OC(=O)C(O)C(C)CC)[C@H](O)[C@H]6O[C@@H]6O[C@@H](C)[C@H](O)[C@@H](O)[C@H]6O)C5(C)C4CCC3(C)C1C2C (some centres undefined)	i
Cc1noc2c(N3CCOCC3)cc(-c3cccnc3)nc12	i
SMILES	Methyltransferases
N#CC(C#N)=C(N)/C(C#N)=C/c1ccc(O)cc1	i
CC1(CO)CC(O)[C@]2(C(=O)O)CCC34CC3(C=CC3[C@]5(C)C(CC[C@]34C)C(C)(CO)[C@@H](O)[C@H](O)[C@@H]5O)C2C1 (some centres undefined)	+
Cc1ccc(CN2CCCc3nc(C)nc(-c4ccc(O)cc4)c3C2)cc1	i
COc1cccc(CN2C(=O)c3nc4ccccc4n3CC2(C)C(=O)NC2CCCCCC2)c1OC (centres undefined)	i
C=CCn1c(=O)c2cnc(Nc3ccc(N4CCN(C)CC4)cc3)nc2n1-c1cccc(C(C)(C)O)n1	+
Oc1cc(O)cc(/C=C/c2ccc(O)c(O)c2)c1	+
C=C(C(=O)O)[C@H]1C[C@]2(C)C(=O)CC[C@]23O[C@H]1C[C@@H]3C	+
CC(C)=CCC[C@](C)(O[C@@H]1O[C@H](CO[C@@H]2OC[C@@H](O)[C@H](O)[C@H]2O)[C@@H](O)[C@H](O)[C@H]1O)[C@H]1CC[C@]2(C)[C@@H]1[C@H](O)C[C@@H]1[C@@]3(C)CC[C@H](O[C@@H]4O[C@H](CO)[C@@H](O)[C@H](O)[C@H]4O)C(C)(C)[C@@H]3CC[C@]12C	i
COCCCN1C(=O)c2nc3ccccc3n2CC1(C)C(=O)NC1CCC(C)CC1 (centres undefined)	i
COc1ccc(-c2cc(C(O)C3CCCCN3)c3ccccc3n2)cc1 (centres undefined)	i
O=C(O[C@@H]1O[C@H](CO)[C@@H](O)[C@H](O)[C@H]1O)c1ccccc1	i
COc1ccc(CN2C(=O)c3cc4sccc4n3CC2(C)C(=O)NC2CCC(C)CC2)cc1 (centres undefined)	i
c1ccc(Nc2cc3c(cn2)NCCN(Cc2ccccn2)C3)cc1	i
COc1c(O)cc2c(c1O)C(=O)O[C@H](C)[C@H]2O	+
CCCC1CCC(c2ccc(C(=O)COC(=O)C(Cc3c[nH]c4ccccc34)NC(=O)c3ccc(CC)cc3)cc2)CC1 (centres undefined)	i
O=C(c1ccc(OCCCc2cnc[nH]2)cc1)C1CC1	i
N[C@@H](Cc1cc(I)c(Oc2ccc(O)c(I)c2)c(I)c1)C(=O)O	+!
COc1ccc(N2C(=O)c3cc4ccccc4n3CC2(C)C(=O)NC2CCCC2)cc1OC (centres undefined)	i
COc1ccc(NC(=O)Cn2nc3n(CC(C)C)c(=O)c4ccccc4n3c2=O)cc1	i
CCOC(=O)Cn1cccc1-c1nc(-c2ccc(OC)cc2)c(-c2ccc(OC)cc2)s1	+
COc1ccc(NC(=O)CCc2nnc3n(Cc4ccccc4Cl)c(=O)c4ccccc4n23)cc1OC	i
Cc1ccc(CN2CCN(Cc3ccc(=O)n(C)c3)CC2)cc1	i
Cc1sc2ccn(CC(C)C)c(=O)c2c1C(=O)N1CCCCC1	i
COC(=O)c1ncn2c1C(=O)N(c1ccc(F)cc1)C(C)(C(=O)NCc1ccccc1)C2 (centres undefined)	i
CCOC(=O)C(Cc1cccc(N2CCN([S+](=O)([O-])c3ccccc3Cl)CC2)c1)OC (centres undefined)	i
SMILES	Methyltransferases
Cc1cc(N)c2ccccc2[n+]1CCCCCCCCCC[n+]1c(C)cc(N)c2ccccc21	+
CCc1cc2c(cc3n2CC(C)(C(=O)NC2CCCCC2)N(Cc2cccc(Cl)c2)C3=O)s1 (centres undefined)	i
CC(=O)c1[nH]cc(CCC(=O)O)c1CC(=O)O	i
C[S+](=O)([O-])CCn1ncc2cc(OCc3cccc(-c4cccc(F)c4)c3)ccc21	i
CCCCNc1ncc(C(=O)NCc2ccc(-n3ccnc3)cc2)c(NC2CCC(O)CC2)n1 (centres undefined)	+
COC(=O)[C@H](Cc1cccc(C(=N)N)c1)[C@@H](C)NC(=O)c1ccc(-c2cc[n+]([O-])cc2)cc1	+
O=C(CCCc1nnc2n3nc(-c4ccccc4)nc3c3ccccc3n12)NCc1ccc(F)cc1	i
CC[C@H]1OC(=O)[C@H](C)[C@@H](OC2C[C@@](C)(OC)[C@@H](O)[C@H](C)O2)[C@H](C)[C@@H](OC2O[C@H](C)C[C@H](NC)[C@H]2O)[C@](C)(O)C[C@@H](C)CN(C)[C@H](C)[C@@H](O)[C@]1(C)O (some centres undefined)	i
CC1(NC(=O)C2CC2)CN(Cc2nc(-c3ccccc3OCc3ccccc3)cs2)C1	i
CCOC(=O)c1cccc(Nc2cc(C)nc3ccc(C)cc23)c1	+

Bioassay records as filed in PubChem.
